Consider 36 compounds from PubChem BioAssay (Tox21).

Results filed as inconclusive are left out. Entries that show only a call come without a potency. Active and inactive are the calls of the source. Unless noted, calls come from the whole dose curve.
Potency is the fitted concentration of half-maximal effect.

Chain of Peroxisome proliferator-activated receptor delta (Homo sapiens) (Q03181 whole entry, looked up): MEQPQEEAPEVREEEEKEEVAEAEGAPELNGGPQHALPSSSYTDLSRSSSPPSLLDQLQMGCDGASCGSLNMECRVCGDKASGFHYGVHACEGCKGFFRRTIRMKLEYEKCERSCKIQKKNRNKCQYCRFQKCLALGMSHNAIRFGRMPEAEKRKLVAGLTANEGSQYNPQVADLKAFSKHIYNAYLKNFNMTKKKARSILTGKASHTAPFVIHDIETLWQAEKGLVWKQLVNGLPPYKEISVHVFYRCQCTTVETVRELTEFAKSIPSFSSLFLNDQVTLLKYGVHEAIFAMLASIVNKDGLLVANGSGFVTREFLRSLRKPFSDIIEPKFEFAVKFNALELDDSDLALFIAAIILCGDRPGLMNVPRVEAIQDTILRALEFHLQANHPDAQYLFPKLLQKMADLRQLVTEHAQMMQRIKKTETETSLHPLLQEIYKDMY

The target of the first assay is Peroxisome proliferator-activated receptor delta (Homo sapiens) (UniProt Q03181). Kind of assay: qHTS assay to identify small molecule agonists of the peroxisome proliferator-activated receptor delta (PPARd) signaling pathway (AID 743212).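 Note: HEK293H cells with PPARd UAS beta-lactamase reporter GeneBLAzer system.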 The settings on record: HEK293H PPARd-UAS-bla, beta-lactamase FRET ratio, 17 h; series mostly up to 62.6 µM. The gist of the method:
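Steps: seed PPARd-bla HEK293H cells; incubate 5 h, 37 C, 5% CO2; add compounds in DMSO; incubate, 37 C; add LiveBLAzer B/G FRET substrate; hold 2 h at room temperature; measure fluorescence.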
A general note: qHTS replaces the single test concentration by a dilution series.
Take `O=C(O)c1cc(O)c2c(c1)C(=O)c1cccc(O)c1C2=O`: the Potency entry is “inactive”.
Turning to `CO[Si](CCCNc1ccccc1)(OC)OC`, the Potency result was “inactive”.
For `CCCCCCOC(=O)c1ccc(O)cc1`, the Potency result is “inactive”.
Take `COc1cc(-c2ccc(N=C=O)c(OC)c2)ccc1N=C=O`: the Potency result was “inactive”.
Same read-out and setting: next, `S=c1[nH]c2ccccc2s1`: “inactive”; `O=C(Oc1cccc2cccnc12)c1ccccc1`: “inactive”.
Turning to `CCC(CN)=C(c1ccccc1)c1ccccc1`, the Potency entry was “inactive”.
The same measure, in the same setting: next, `Clc1ccc(C(Cn2ccnc2)OCc2ccc(Sc3ccccc3)cc2)c(Cl)c1` (centres undefined): “inactive”; `COc1cccc2c1C(=O)c1c(O)c3c(c(O)c1C2=O)C[C@@](O)(C(=O)CO)C[C@@H]3O[C@H]1C[C@H](N)[C@H](O[C@@H]2CCCCO2)[C@H](C)O1`: “inactive”; `O=C1c2c(O)ccc(Nc3ccc(CCO)cc3)c2C(=O)c2c([N+](=O)[O-])ccc(O)c21`: “inactive”.
Take `CCCCCCCCCCCCCC[P+](CCCC)(CCCC)CCCC` (tested in a mixture with another compound): the Potency entry is “inactive”.
With `Cc1cccc(N(C)C(=S)Oc2ccc3c(c2)C2CCC3C2)c1` (centres undefined), the Potency entry is “inactive”.
In the case of `Nc1c(Cl)cc(Cl)cc1Cl`, the Potency result was “inactive”.
`[O-][n+]1ccccc1SSc1cccc[n+]1[O-]`: the Potency result was “inactive”.
As to `O=C1CCCCCN1SSN1CCCCCC1=O`, the Potency entry is “inactive”.
On the same count and under the same terms, next, `CN1CCN(CCC(=O)N2c3ccccc3Sc3ccc(C(F)(F)F)cc32)CC1`: “inactive”; `Cc1[nH]nc2c1N=C(c1ccccc1Cl)c1cc([N+](=O)[O-])ccc1N2`: “inactive”; `Cc1nc(-c2ccc3c(c2)CCN(CCC2CCC(NC(=O)/C=C/c4ccc(F)cc4)CC2)CC3)no1` (centres undefined): 21.9 µM (active).
Take `Cc1cc(N)c(S(=O)(=O)O)cc1Cl`: the Potency entry is “inactive”.
Same read-out and setting: in the case of `O=C(Oc1ccccc1)c1ccccc1C(=O)Oc1ccccc1` it was “inactive”; in that of `O=C(O)c1c(Cl)cccc1Cl`, “inactive”; in that of `CC(C)n1nc(-c2cc3cc(O)ccc3[nH]2)c2c(N)ncnc21`, “inactive”.
Take `COC(=O)C1=C(C)NC(C)=C(C(=O)OCCc2ccc(N3CCN(C(c4ccccc4)c4ccccc4)CC3)cc2)C1c1cccc([N+](=O)[O-])c1` (centres undefined): the Potency result was “inactive”.
In the case of `Fc1ccc([C@@H]2CCNC[C@H]2COc2ccc3c(c2)OCO3)cc1`, the Potency result was “inactive”.
For the compound `c1ccc(CSCc2ccccc2)cc1`, the Potency entry was “inactive”.
For the compound `CC1(C)CCC(C)(C)c2cc(C(=O)Nc3ccc(C(=O)O)cc3)ccc21`, the Potency result was “inactive”.
For `CCC(C)(C)C1CCCCC1OC(C)=O` (centres undefined), the Potency entry is “inactive”.
Same read-out and setting: in the case of `CCC(N)(CO)CO` it was “inactive”; in that of `CCCCCCCCOC(=O)c1ccc(O)cc1`, “inactive”; in that of `CC1=C(/C=C/C(C)=C/C=C/C(C)=C/C=O)C(C)(C)CCC1`, “inactive”.
The same measure, in the same setting: in the case of `C=C(C)C(=O)OCC[N+](C)(C)C` it was “inactive”; in that of `Cc1cccc(CN2CCN(C(c3ccccc3)c3ccc(Cl)cc3)CC2)c1` (centres undefined), “inactive”; in that of `Cn1cc(C(=O)[C@@H]2CCc3nc[nH]c3C2)c2ccccc21`, “inactive”.
Same read-out and setting: in the case of `O=C(c1ccc(O)cc1O)c1ccc(O)cc1O` it was “inactive”; in that of `CC(C)(C)NC(=O)[C@@H]1C[C@@H]2CCCC[C@@H]2CN1C[C@@H](O)[C@H](Cc1ccccc1)NC(=O)[C@H](CC(N)=O)NC(=O)c1ccc2ccccc2n1`, “inactive”.

System in the next assay: not listed separately
In words: qHTS assay to identify small molecule antagonists of the peroxisome proliferator-activated receptor delta (PPARd) signaling pathway - cell viability counter screen (AID 743213; active = well fitted cell-killing curve with a large enough effect in the repeat runs; note: nearly all actives have a fitted effect of over 50% in size). The settings on record: PPARd-bla HEK293H viability, CellTiter-Glo luminescence, 17 h; series mostly up to 62 µM. Put shortly: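 Cytotoxicity counter screen: CellTiter-Glo luminescence read 30 min after addition, in the same wells as the reporter assay. There, PPARd UAS-bla HEK293H cells (3000/well) were treated 17 h at 37 C with compound and 300 nM L165041.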
Turning to `Cc1cc(C2CCCCC2)n(O)c(=O)c1`, the Potency was 9.44 µM (active).
Still for that read-out and setting: in the case of `COc1cc(-c2ccc(N=C=O)c(OC)c2)ccc1N=C=O` it was “inactive”; in that of `S=c1[nH]c2ccccc2s1`, “inactive”; in that of `CCC(CN)=C(c1ccccc1)c1ccccc1`, 13.3 µM (active).
Still for that read-out and setting: in the case of `COc1cccc2c1C(=O)c1c(O)c3c(c(O)c1C2=O)C[C@@](O)(C(=O)CO)C[C@@H]3O[C@H]1C[C@H](N)[C@H](O[C@@H]2CCCCO2)[C@H](C)O1` it was “inactive”.
In the case of `[O-][n+]1ccccc1SSc1cccc[n+]1[O-]`, the Potency is 0.206 µM (active).
Same read-out and setting: in the case of `O=C1CCCCCN1SSN1CCCCCC1=O` it was “inactive”; in that of `Cc1nc(-c2ccc3c(c2)CCN(CCC2CCC(NC(=O)/C=C/c4ccc(F)cc4)CC2)CC3)no1` (centres undefined), “inactive”; in that of `CCC(C)(C)C1CCCCC1OC(C)=O` (centres undefined), 54.9 µM (active).
`CCCCCCCCOC(=O)c1ccc(O)cc1`: the Potency was 49 µM (active).
`C=C(C)C(=O)OCC[N+](C)(C)C`: the Potency entry was “inactive”.

The target in another assay is Peroxisome proliferator-activated receptor delta (Homo sapiens) (UniProt Q03181). Kind of assay: qHTS assay to identify small molecule antagonists of the peroxisome proliferator-activated receptor delta (PPARd) signaling pathway (AID 743215; active = well fitted inhibition curve with a large enough effect in the signal ratio in the repeat runs, not every such curve was filed as active; the % refers to the signal ratio;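 note: cells stimulated with agonist L165041 at 300 nM final during compound exposure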). Conditions: HEK293H PPARd-UAS-bla, beta-lactamase FRET ratio, antagonist, 17 h; series mostly up to 62 µM. Put shortly:
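Plated HEK293H PPARd-bla cells rested 5 h at 37 C and 5% CO2. Compound, then agonist L165041 at 300 nM final, was added; 17 h at 37 C followed. Substrate loading, 2 h room temperature, fluorescence measured.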
In the case of `O=C(O)c1cc(O)c2c(c1)C(=O)c1cccc(O)c1C2=O`, the Potency entry was “inactive”.
`CO[Si](CCCNc1ccccc1)(OC)OC`: the Potency entry was “inactive”.
Still for that read-out and setting: next, `Clc1ccc(C(Cn2ccnc2)OCc2ccc(Sc3ccccc3)cc2)c(Cl)c1` (centres undefined): “inactive”.
Still for that read-out and setting: in the case of `CCCCCCCCCCCCCC[P+](CCCC)(CCCC)CCCC` (tested in a mixture with another compound) it was “inactive”.
On the same count and under the same terms, next, `Cc1cccc(N(C)C(=S)Oc2ccc3c(c2)C2CCC3C2)c1` (centres undefined): “inactive”; `Nc1c(Cl)cc(Cl)cc1Cl`: “inactive”.
In the case of `CN1CCN(CCC(=O)N2c3ccccc3Sc3ccc(C(F)(F)F)cc32)CC1`, the Potency was 29.8 µM (active).
Take `Cc1[nH]nc2c1N=C(c1ccccc1Cl)c1cc([N+](=O)[O-])ccc1N2`: the Potency was 24.5 µM (active).
Turning to `Cc1cc(N)c(S(=O)(=O)O)cc1Cl`, the Potency entry is “inactive”.
For the compound `O=C(Oc1ccccc1)c1ccccc1C(=O)Oc1ccccc1`, the Potency result is “inactive”.
In the case of `O=C(O)c1c(Cl)cccc1Cl`, the Potency entry was “inactive”.
On to `COC(=O)C1=C(C)NC(C)=C(C(=O)OCCc2ccc(N3CCN(C(c4ccccc4)c4ccccc4)CC3)cc2)C1c1cccc([N+](=O)[O-])c1` (centres undefined), for which the Potency result is “inactive”.
Regarding `c1ccc(CSCc2ccccc2)cc1`, the Potency result is “inactive”.
Still for that read-out and setting: in the case of `CC1(C)CCC(C)(C)c2cc(C(=O)Nc3ccc(C(=O)O)cc3)ccc21` it was “inactive”; in that of `CCC(N)(CO)CO`, “inactive”; in that of `CC1=C(/C=C/C(C)=C/C=C/C(C)=C/C=O)C(C)(C)CCC1`, 48.7 µM (active).
In the case of `Cc1cccc(CN2CCN(C(c3ccccc3)c3ccc(Cl)cc3)CC2)c1` (centres undefined), the Potency result was “inactive”.
On the same count and under the same terms, next, `O=C(c1ccc(O)cc1O)c1ccc(O)cc1O`: “inactive”.
